Pol beta inh: inhibitors of human DNA polymerase beta | P06746 | actives 1.3% (n = 340,000) | Potency, µM (top dose mostly 114 µM), actives largely listed as inhibitors | Pol beta primer extension/strand displacement, fluorescence kinetic
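Reaction started by 50 nM substrate onto compound-treated Pol beta (10 nM, 15 min preincubation, room temperature); plates read at 0 min and 10 min. Normalized concentration-effect data fitted by four-parameter Hill equation.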
Pol kappa inh-1: DNA polymerase kappa (human) inhibition; Q9UBT6; purified Pol kappa, fluorescent DNA synthesis assay, 10 min; Potency, µM (titrated, usually from 107 µM), usual class: inhibitors; actives 0.53% (n = 400,000)
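Inhibition of 10 nM Pol kappa is measured by a fluorescent read-out at 0 and 10 min following addition of 50 nM substrate (final), with a 15-min room-temperature compound preincubation.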
WRN helicase inh: inhibitors of human WRN helicase; Potency, µM (top dose mostly 114 µM), usual class: inhibitors; actives 0.46% (n = 360,000); AID 651768; WRN helicase unwinding, fluorescent forked duplex, kinetic; also: nearly all actives have a fitted effect of over 55% in size
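Kinetic fluorescence helicase assay: unwinding of a quenched forked DNA duplex (100 nM final) with 2 mM ATP final raises red fluorescence (525/598 nm). Compounds sat 15 min at room temperature with 20 nM WRN beforehand.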
Pol eta inh-1: inhibitors of human DNA polymerase eta | AID 588591 | Q9Y253 | actives 1.2% (n = 390,000) | recombinant Pol eta, fluorescent DNA replication assay | Potency, µM (titrated, usually from 114 µM), actives largely listed as inhibitors
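Pol eta at 10 nM preincubated with compounds 15 min at room temperature; reaction started with fluorescent substrate (50 nM final) and read kinetically at 0 and 10 min.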
FEN1 inhibitor: blocks human flap endonuclease 1; actives 0.35% (n = 390,000); Potency, µM (series often up to 114 µM), actives largely listed as inhibitors; AID 588795; Recombinant FEN1 flap cleavage, fluorescence, 15 min; also: nearly all actives have a fitted effect of over 65% in size
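Enzyme 10 nM, 15 min RT preincubation with compound; start with substrate 50 nM final; reads at 0 and 15 min; qHTS titration, four-parameter Hill fit.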
Pol iota inh: inhibitors of human DNA polymerase iota; Q9UNA4; Pol iota fluorescent replication assay, 10 min; Potency, µM (titrated, usually from 115 µM), actives largely listed as inhibitors; actives 1% (n = 390,000); AID 588590
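Fluorescent replication assay read twice, at 0 min and 10 min after adding 50 nM (final) substrate. Enzyme (10 nM) and compounds were first incubated 15 min at room temperature; enzyme-free buffer wells were negative controls.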
GALK inh confirm: galactokinase (human) inhibition, confirmation; purified GALK, Kinase-Glo ATP depletion luminescence; actives 70% (n = 150); AID 2015; shares compounds with Pol eta inh-1; Potency, µM (titrated, usually from 115 µM), most hits filed as inhibitors
Redox cycling: generates H2O2 by redox cycling, flagging GALK artifacts; shares compounds with Pol eta inh-1; actives 40% (n = 150); Phenol red-HRP H2O2 redox cycling, absorbance 600 nm; AID 2035; Potency, µM (highest dose often 115 µM), actives largely listed as inhibitors
HEK293 tox: HEK-293 cytotoxicity, GALK inhibitor secondary | shares compounds with Pol eta inh-1 | HEK-293 viability, ATP luminescence (CellTiter-Glo), 24/48 h | Potency, µM (series often up to 46.1 µM), usual class: inhibitors | actives 10% (n = 170)
Pol kappa inh-2: confirmation of human DNA polymerase kappa inhibitors; shares compounds with Pol eta inh-1; purified Pol-kappa, fluorescent strand-displacement substrate; Potency, µM, most hits filed as inhibitors; actives 76% (n = 920); AID 720501
Pol eta inh-2: confirmation of human DNA polymerase eta inhibitors. actives 64% (n = 2,600). Pol eta primer extension, TAMRA/BHQ fluorescence, 10 min. Potency, µM, hits mostly inhibitors. shares compounds with Pol eta inh-1
Hits are given with their value; . = inactive; ? = inconclusive; / = no result shown; [ ] = dose if it differs, or a comment. Sampled rows, rich in hits. Any-hit rate of the full collection: about 2.4%. Calls follow the shape of the dose curve; as a rule, active = well fitted curve in the direction sought with a large enough effect; inconclusive = small, poorly fitted or top-dose-only effect, or another doubt; inactive = no such curve, though single readings can be large; an effect the other way counts as inactive or inconclusive.

SMILES	Pol beta inh	Pol kappa inh-1	WRN helicase inh	Pol eta inh-1	FEN1 inhibitor	Pol iota inh	Pol eta inh-2	others
O=c1c2ccccc2nc2c3ccccc3c(NCc3ccccn3)nn12	?	.	.[11.6 µM]	?	?	.	47.8	Pol kappa inh-2=26.7
CN(C)CCCN(C(=O)c1cc2cc([N+](=O)[O-])ccc2s1)c1nc2cc3c(cc2s1)OCCO3	/	?	?	?	?	.	/	Pol kappa inh-2=59.7
C#CC1(NC(=S)Nc2cccc(OC)c2)CCCCC1	/	/	.	.	/	/	/
COc1ccc(C(=O)Nc2cccc3cccnc23)cc1OC	.	.	.	.	.	.	/
N#C/C(=C/c1ccccc1)c1nn(CCO)c(N)c1C#N	.	.	.	.	.	.	/
O=C(O)CCC(=O)Nc1ccc2c(c1)Cc1cc(NC(=O)CCC(=O)O)ccc1-2	45µM	.	.[11.6 µM]	25µM	.	.	?
COc1cc2c(cc1/C=C1/NC(=O)N(CC(=O)Nc3ccccc3)C1=O)OCO2	.	.	.	.	.	.	/
COc1ccc(C/C(O)=C(\C#N)c2nc3ccccc3s2)cc1	.	.	.	.	.	.	/	GALK inh confirm=42µM;Redox cycling=.;HEK293 tox=.
COc1ccc(OC)c(/C=N/Nc2nncn2/N=C/c2cc(OC)ccc2OC)c1	?	.	.	?	?	?	30
Clc1ccc(-c2nnc3sc(Cc4cccs4)nn23)c(Cl)c1	?	.	.	.	.	.	/
O=C(O)c1ccc(S(=O)(=O)N[C@@H](Cc2ccc(O)cc2)C(=O)O)cc1	/	/	/	/	/	/	38	Pol kappa inh-2=11
Cc1ccccc1Cc1c(C)nc2nc(SCC(=O)NCCc3ccc(Cl)cc3)nn2c1C	.	.	/	.	.	.	/
COc1cccc2c1OC1(N3CCOCC3)CCCCC1C2C[N+](=O)[O-] (configuration not stated)	/	/	.	.	/	/	/
CC1(C)C(=O)Nc2ccccc2N1C(=O)COC(=O)c1cc(Cl)cc(Cl)c1	/	.	.	.	.	?	/
CCOC(=O)C1CCN(c2nc(N)c3c(N)nc(SCC(=O)O)cc3c2C#N)CC1	28µM	35µM	45µM	7.1µM	45µM	25µM	/	GALK inh confirm=67µM;Redox cycling=19µM;HEK293 tox=.
Cc1nnc(SCC2=C(C(=O)O)N3C(=O)C(NC(=O)Cn4nc(C(F)F)c(Cl)c4C)C3SC2)s1 (configuration not stated)	25µM	50µM	?	20µM	.	.	76
CCC1CN(C(=O)Nc2cccc(OC)c2)c2ccccc2O1 (configuration not stated)	.	.	/	.	.	.	/
CCCc1cc(=O)oc2cc(OCC(=O)NC(Cc3c[nH]c4ccc(O)cc34)C(=O)O)c(Cl)cc12 (configuration not stated)	.	?	.	40µM	.	?	?
O=C(O)c1cccc(S(=O)(=O)Nc2ccc([N+](=O)[O-])cc2O)c1	.	?	.	.	.	?	/
O=C(O)C(S)C(S)C(=O)O (configuration not stated)	/	?	.	?	.	?	/
Cc1c(C(=O)O)cccc1-c1ccc(/C=N/n2cnnc2)o1	25µM	89µM	.[11.6 µM]	20µM	.	35µM	48	Pol kappa inh-2=15
CC1(C)CC(=O)C2=C(C1)NC(Nc1nc3ccccc3o1)=NC2c1ccccc1Cl (configuration not stated)	/	.	/	/	.	.	/	HEK293 tox=.
Cc1ccc(N2CC(C(=O)Nc3cccc(C(=O)NC4CC4)c3)CC2=O)cc1 (configuration not stated)	/	.	.	35µM	.	?	/	Pol kappa inh-2=?
O=C(Nc1ccc(S(=O)(=O)Nc2ncccn2)cc1)c1ccccc1	.	.	.	.	.	.	/
Cc1cc(O)c(C(C)C)cc1C1(c2cc(C(C)C)c(O)cc2C)OC(=O)c2ccccc21	.	.	.	.	.	.	/
SMILES	Pol beta inh	Pol kappa inh-1	WRN helicase inh	Pol eta inh-1	FEN1 inhibitor	Pol iota inh	Pol eta inh-2	others
CC1(C(=O)NS(=O)(=O)c2ccccc2Cl)CCN1C(=O)Cc1cccc2ccccc12 (configuration not stated)	/	/	.	/	/	/	/
CCOc1ccc(-c2nnc(SCC(=O)c3ccc(Br)cc3)n2-c2ccccc2)cc1	.	.	/	.	.	?	/
CCNc1nc(NCC)n2c(SCC(=O)Nc3ccc(NC(C)=O)cc3)nnc2n1	/	?	.[11.6 µM]	40µM	.	?	?
O=[N+]([O-])c1cccc2nc3ccccc3c(NCCCn3ccnc3[N+](=O)[O-])c12	/	.	?	?	.	?	/
Cc1ccc(C(=O)N/C(=C/c2ccco2)C(=O)Nc2cccc(C(=O)O)c2)cc1	.	?	.	22µM	.	?	?
O=C(C1=NOC2(C1)C(=O)N(Cc1ccccc1)c1ccccc12)N1CCOCC1 (configuration not stated)	/	/	.	/	/	/	/
CCOC(=O)/C=C/C(=O)Nc1ccc(S(=O)(=O)Nc2nccs2)cc1	.	.	.[11.6 µM]	45µM	.	25µM	?
Cc1cc(NC(=O)c2cc([N+](=O)[O-])cc([N+](=O)[O-])c2C)no1	?	?	.	32µM	.	56µM	?
COc1ccc(/C=C/C(=O)NCC(=O)N=Nc2c(O)[nH]c3ccc([N+](=O)[O-])cc23)cc1	50.1µM	.	.[11.6 µM]	35.5µM	?	.	/	Pol kappa inh-2=84.4
CCN(CC)CCN1C(=O)c2ccccc2NC1c1ccc(OC)c(COc2ccc(NC(C)=O)cc2)c1 (configuration not stated)	/	.	/	/	.	.	/
Cc1ccc(S(=O)(=O)Nc2ccccc2C(=O)Nc2nc(-c3ccc(F)cc3)cs2)cc1	.	?	?	89.1µM	.	?	?

Screening results as filed in PubChem.
